Screening data as filed in PubChem.
POLK inh: DNA polymerase kappa (human) inhibition. 0.53% of 400,000 active. Potency, µM (doses to about 107 µM), inactives show at the top dose activity, negative = inhibition, actives largely listed as inhibitors. Q9UBT6. purified Pol kappa, fluorescent DNA synthesis assay, 10 min; further: potency means the concentration at half of the fitted maximal effect; on the % scale 0 is the no-effect control and ±100 the full control effect
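First, compounds were pin-transferred onto 10 nM Pol kappa. After 15 min at room temperature, substrate was added to 50 nM final. Fluorescence was then measured kinetically at 0 and 10 min.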
POLH inh: inhibitors of human DNA polymerase eta | Q9Y253 | recombinant Pol eta, fluorescent DNA replication assay | Potency, µM (titrated, usually from 114 µM), for inactives: top-dose activity change, negative = inhibition, actives largely listed as inhibitors | 1.2% of 390,000 active; further: potency means the concentration at half of the fitted maximal effect; on the % scale 0 is the no-effect control and ±100 the full control effect
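Pol eta at 10 nM preincubated with compounds 15 min at room temperature; reaction started with fluorescent substrate (50 nM final) and read kinetically at 0 and 10 min.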
POLI inh: blocks human DNA polymerase iota activity; 1% of 390,000 active; Pol iota fluorescent replication assay, 10 min; Potency, µM (series often up to 115 µM), for the others: at the top dose activity, negative = inhibition, hits mostly inhibitors; further: potency means the concentration at half of the fitted maximal effect
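Pol iota at 10 nM preincubated 15 min with compounds at room temperature; reaction started with fluorescent substrate, 50 nM final. Fluorescence read kinetically at 0 and 10 min; buffer-only wells as negative control.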
PI5P4Ka inh: inhibitors of human PI5P4K alpha. max response, %. PI5P4Kalpha enzyme, ADP-Glo luminescence, 60 min; hits give low values. P48426. 1.2% of 330,000 active; active means max response of -50% or lower; inconclusive means between -30% and -50%; inactive means -30% or higher; further: value at the top dose of about 77 µM; on the % scale 0 is the no-effect control and ±100 the full control effect
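Human PI5P4Kalpha with substrate in 0.038 M HEPES pH 7.4, 0.28 mM EGTA, 0.1% CHAPS, 5% DMSO; reaction started with 5 microM ATP (final), 60 min at room temperature. ADP formed read by ADP-Glo luminescence.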
Pol beta inh: inhibitors of human DNA polymerase beta. P06746. Pol beta primer extension/strand displacement, fluorescence kinetic. Potency, µM (titrated, usually from 114 µM), without a hit: at the highest dose activity change, negative = inhibition, most hits filed as inhibitors. 1.3% of 340,000 active. AID 485314; further: potency means the concentration at half of the fitted maximal effect; on the % scale 0 is the no-effect control and ±100 the full control effect
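10 nM enzyme + cpd, 15 min RT; start with substrate 50 nM final; read 0 min and after 10 min RT. Corrected, normalized data; 4-parameter Hill curve fit.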
ALOX12 inh: inhibitors of human 12S-lipoxygenase ALOX12; P18054; purified 12hLO, xylenol orange hydroperoxide absorbance; Potency, µM (series often up to 108 µM), for inactives: at the top dose activity change, negative = inhibition, usual class: inhibitors; 1.1% of 580,000 active; AID 1671190; further: potency means the concentration at half of the fitted maximal effect; on the % scale 0 is the no-effect control and ±100 the full control effect
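Hydroperoxide product was detected by ferrous iron/xylenol orange as the 573 to 405 nm absorbance ratio. Arachidonic acid at 40 uM (final) was turned over for 30 min at room temperature by 150 nM human 12hLO, pH 7.0 Hepes buffer, after 15 min compound preincubation.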
The depositor's hits bear a star; ? = inconclusive; . = no result given; ! = repeats disagree; [ ] = dose if it differs, or a comment. A selection: hits, their analogues and other compounds. The true share with any hit is near 2.9%. Unless noted, the call rests on the fitted dose curve; in most records, active means well fitted inhibition curve with a large enough effect; inconclusive means small, poorly fitted or top-dose-only effect, or another doubt; inactive means no such curve, though single readings can be large or run the other way.

SMILES	POLK inh	POLH inh	POLI inh	PI5P4Ka inh	Pol beta inh	ALOX12 inh
Cc1cccc(NC(=O)CSCc2nc3c(nnn3Cc3ccc(F)cc3)c(=O)[nH]2)c1C	-6%	-23%	-25%	7	6%	-3%
O=C1C2C3C=CC(C3)C2C(=O)N1c1ccncc1 (centres undefined)	-11%	-6%	10%	2	10%	2%
CC(=O)c1ccc(NS(=O)(=O)c2c(C)nc3scc(C)n3c2=O)cc1	-4%	0%	1%	.	18%	-12%
O=C(NC[C@H]1OC[C@@H](NCc2ccccc2F)[C@@H]1O)Nc1ccccc1	.	.	.	.	.	8%[176 µM]
O=C(Cc1ccc2c(c1)OCO2)N(Cc1ccncc1)Cc1cccc(OCCc2ccc(F)cc2)c1	.	.	.	.	.	17%
CN(Cc1ccco1)C(=O)CCc1nc2sc3c(c2c(=O)[nH]1)CCCC3	?	?	45µM*	?	8%	.
Cc1cnc2c3c(cc(Cl)c2c1)-c1ccccc1S(=O)(=O)N3	79µM*	.	28µM*	.	.	.
O=C(NCCc1ccc(F)cc1)c1cc(C2CC2)nc2ccccc12	.	.	.	.	.	-26%
CC(=O)N1CCc2c(sc(NC(=O)CSc3ccc(F)cc3)c2-c2nc3ccccc3s2)C1	-7%[60.1 µM]	-6%	16%	.	-26%	?
Cc1ccc(-c2nc3ccc(Br)cn3c2Cc2ccccc2)cc1	.	.	.	0	.	?
O=C1CC(c2nc3ccccc3n2CCN2CCOCC2)CN1c1ccccc1 (centres undefined)	.	.	.	.	.	19%
COc1cccc(CNC(=O)C2CCN(c3ncnc4c3nc3n4CCCCC3)CC2)c1	-21%	-3%	?	-2	100µM*!	0%
COc1cccc(C2=CC(c3ccccc3F)n3ncc(C(=O)Nc4ccc(C)cc4)c3N2)c1 (centres undefined)	-9%[60.1 µM]	-18%	-2%	.	28µM*	-19%
O=c1c2ccccc2cnn1CN1CCN(S(=O)(=O)c2cccc(Cl)c2)CC1	.	.	.	.	.	-30%
O=C(O)CC1Sc2ccccc2NC1=O (centres undefined)	-3%	-10%	2%	-7	66%	?
CCOC(=O)COc1ccc2c(=O)c(-c3ccc4c(c3)OCCO4)c(C(=O)OCC)oc2c1	.	.	.	.	.	-8%
Cn1cc(C(=O)NC2CC2)c(-c2ccc3c(c2)OCCCO3)n1	.	.	.	.	.	-25%
O=C(NCCN1CCOCC1)c1ccc(CN2CC(=O)N3CCCCC3C2=O)cc1 (centres undefined)	.	.	.	.	.	15%
O=C(N/N=C/c1ccc(-c2cccc([N+](=O)[O-])c2)o1)c1ccc([N+](=O)[O-])cc1	-15%	12%	84%	-9	2%	12%
COc1cccc(NC(=S)N/N=C2/CCCCc3ccccc32)c1	-12%	-26%	82%	0	9%	45µM*
CN(Cc1ccc2ccccc2c1)C(=O)c1ccsc1	.	.	.	.	.	56%
CS(=O)(=O)c1ccc(N)c(SSc2cc(S(C)(=O)=O)ccc2N)c1	-16%	-4%	?	-81*	.	?
O=S(=O)(c1ccccc1)c1nc(Nc2cccc(O)c2)sc1Cl	-6%	-11%	15%	-16	-9%	35µM*
Cc1ccnc(N/C=C(/Cl)C(=O)C(F)(F)F)c1	.	.	.	.	.	40µM*
Cc1cccc(N2CCN(c3cc(C(=O)O)c4cc(NC(=O)C(C)(C)C)ccc4n3)CC2)c1	.	.	.	.	.	14µM*
O=C(NN=C1CCCC1)c1ccc(CSc2cccc3cccnc23)cc1	.	.	.	.	.	57%
NC(=S)N/N=C1/CCSc2ccc3ccccc3c21	3%	-18%	55%	14	0%	20µM*
COc1cc([N+](=O)[O-])ccc1-c1ccc(/C=N\n2cnnc2)o1	-15%	8%	?	-17	?	?
Cc1ccc(Nc2n[nH]c(=S)s2)cc1	.	-12%	.	-68*	.	32µM*
